This note sets out measurements from PubChem BioAssay AID492952 (Southern Research Specialized Biocontainment Screening …, 2010).

Among all 2,300 compounds or so, about 1,500 (65%) were called active. How the calls were made is not given here. The set was probably picked from earlier hits. The list shows a part of the results. A call without a number means that no potency is given here. Potency and affinity values are given separately.

This assay is described as follows: replicating M. tuberculosis growth inhibition, dose response, non-replicating M. tuberculosis project, H37Rv (AID 492952).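 Further: Mycobacterium tuberculosis grown in culture; growth inhibition read after a week of incubation.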 Particulars: series mostly up to 50 µM.
In the case of `COc1cc(/C=N/Nc2ccc(Cl)c(C(=O)O)c2)ccc1OC(=O)c1cccs1`, the result was inactive.

With `Cc1ccc(S(=O)(=O)NCC(=O)OCCOc2cccc(Cl)c2)cc1`, the molecule was classed as inactive.

Turning to `Cn1c(SCCOc2cccc(Cl)c2)nnc1-c1ccncc1`, the result was inactive.

As to `CN(CCS(=O)(=O)c1ccc(Cl)cc1)Cc1cccnc1`, the molecule was called inactive.

As for `Cc1ccc(NC(=O)CCSc2nnc(-c3ccco3)o2)cc1`, the call was inactive.

On to `CCCn1nnnc1NC(=O)COc1ccc(Br)cc1`, for which the call was inactive.

Regarding `CCCn1nnnc1NCc1ccc(CC)cc1`, the outcome was inactive.

`CCCn1nnnc1NCc1ccc(C(C)C)cc1`: the molecule was called inactive.

On to `Cc1ccc(-c2nnc(NC3CCCC3)s2)cc1`, for which the call was inactive.

As for `Oc1c(Br)cc(Br)cc1/C=N/c1nccs1`, the outcome was inactive.

As to `Cc1cccc(NCc2nnc(-c3ccccc3)o2)c1C`, the molecule was classed as inactive.

Regarding `O=C(NCc1ccc(F)cc1)c1ccc(Br)o1`, the molecule was called inactive.

As for `Cc1cccc(NC(=O)c2n[nH]c([N+](=O)[O-])c2Br)c1C`, the molecule was called inactive.

Take `C=C[C@]1(C)C=C2CCC3[C@](C)(CCC[C@@]3(C)C(=O)O)C2CC1` (some centres not stated): the molecule was classed as inactive.

Regarding `O=C(Nc1ccccc1N1CCN(C(=O)c2ccc(Cl)cc2)CC1)c1ccc([N+](=O)[O-])o1`, the outcome was inactive.

For `CCn1nnc(NC(=O)c2ccc([N+](=O)[O-])o2)n1`, the molecule was called inactive.

On to `O=C(c1ccc(Br)o1)N1CCC(Cc2ccccc2)CC1`, for which the call was inactive.

`CC1CCN(C(=O)C2COc3ccccc3O2)CC1` (configuration not stated): the molecule was classed as inactive.

`O=C1NC2(CCC3(CC2)OCCO3)NN1c1ccc(Cl)cc1`: the molecule was classed as inactive.

With `O=C(COC(=O)Cc1ccc(Br)cc1)Nc1ccc(N2CCOCC2)cc1`, the molecule was called inactive.

For `NC(=O)c1ccc(-c2ccc(Br)cc2)o1`, the molecule was called inactive.

For `O=C(NC1=NCCS1)c1ccc(-c2ccc(Cl)cc2)o1`, the result was inactive.

On to `Cc1c(NC(=O)c2coc(=O)c(Br)c2)c(=O)n(-c2ccccc2)n1C`, for which the result was inactive.

Turning to `COc1ccc(N=N/C(=C\O)C(=O)c2cccs2)cc1`, the molecule was classed as inactive.

As for `CC(CCc1ccccc1)NC(=O)COC(=O)c1cccs1` (configuration not stated), the call was inactive.

Turning to `COc1ccc(C(=O)COC(=O)CCC(=O)c2cccs2)cc1`, the molecule was called inactive.

With `CC(C)(NO)/C(=N\O)c1ccccc1`, the result was inactive.

As to `CCc1cc(C(c2ccncc2)N2CCN(C)CC2)c(NC(=O)c2ccccc2)s1` (configuration not stated), the outcome was inactive.

`CCC1CCc2sc(C(=O)NCC3CCCO3)cc2C1` (configuration not stated): the outcome was inactive.

On to `COc1ccccc1N1CCN(C(=O)CCn2c(=O)[nH]c3ccsc3c2=O)CC1`, for which the outcome was inactive.

As for `CC(C)(C)c1ccc(C(=O)N2CCCC2)s1`, the outcome was inactive.

On to `CC(=O)Oc1ccc(N(C(C)=O)S(=O)(=O)c2cccs2)c2ccccc12`, for which the result was inactive.

As for `COc1cccc(OCC(=O)NNC(=O)c2cccs2)c1`, the molecule was classed as inactive.

Consider `COc1ccc(-c2cc(O)cc(O)c2)cc1`, for which the molecule was called inactive.

`COc1ccc(-c2nc(C=O)cs2)cc1`: the outcome was inactive.

Consider `CCc1ccc(C(C)NC(=O)C2CCCO2)cc1` (configuration not stated), for which the outcome was inactive.

Take `Cc1ccc2cc(/C=N/NC(=O)[C@H](C)NC(=O)OC(C)(C)C)c(Cl)nc2c1`: the outcome was inactive.

In the case of `NC(N)=N/N=C/c1cccc([N+](=O)[O-])c1O`, the result was inactive.

For the molecule `CCOc1ccc(NC(=O)CCc2ccc(C)o2)cc1`, the result was inactive.

Take `Cc1cccc(NC(=O)CO/N=C/c2ccc3c(c2)OCO3)c1`: the molecule was called inactive.

Take `COCC(=O)Nc1ccccc1NC(C)=O`: the molecule was classed as inactive.

`CCOC(=O)C(=CNNc1cccc(Cl)c1)C(=O)OCC`: the outcome was inactive.

With `COc1ccc(C(=O)CCNc2ccc(F)cc2)cc1`, the molecule was called inactive.

For the molecule `O=C(CN1CCN(c2ccccc2)CC1)Nc1nnc(-c2ccccc2)s1`, the molecule was classed as inactive.

Turning to `CCc1nnc(NC(=O)CN2CCN(Cc3ccc(F)cc3)CC2)s1`, the call was inactive.

Turning to `CCOC(=O)c1ccc(NC2OC(=O)c3ccccc32)cc1` (configuration not stated), the molecule was called inactive.

For `CCOC(=O)c1ccc(N=C(CC)c2c(O)n(C)c(=O)n(C)c2=O)cc1`, the molecule was called inactive.

`O=C(O)c1ccccc1C(=O)NNc1ccc(F)cc1`: the molecule was called inactive.

Regarding `Nc1scc(-c2ccncc2)c1Cl`, the outcome was inactive.

In the case of `COc1ccc(C(C)NC(=O)CCc2ccccc2)cc1` (configuration not stated), the call was inactive.

Turning to `CC(C)Oc1ccc(CNC(=O)Oc2ccccc2)cc1`, the molecule was called inactive.

`C/C(=N\NC(=O)c1ccccc1O)C1C(=O)c2ccccc2C1=O`: the molecule was classed as inactive.

As for `O=C(O)CCCCCN1C(=O)CSC1=S`, the molecule was classed as inactive.

With `Cc1cccc(CC(=O)NCC2CCCCC2)c1`, the outcome was inactive.

As for `Clc1ccccc1CSc1nnc([C@@H]2CCCN2)o1`, the result was inactive.

Consider `S=c1[nH]c2ccccc2o1`, for which the result was inactive.

On to `Cc1ccc(CNCc2cc(Cl)ccc2O)cc1`, for which the molecule was called inactive.

Take `Cc1cc(OCCOCCNCc2ccccc2)ccc1C(C)C`: the molecule was classed as inactive.

Turning to `COc1ccc(NCC(=O)N2CCCC2)cc1Cl`, the result was inactive.

On to `CC(=O)c1ccc(NC(=O)CCc2ccc(C)o2)cc1`, for which the molecule was classed as inactive.

Regarding `CCc1ccc(NC(=O)CCc2ccc(C)o2)cc1`, the outcome was inactive.

With `FC(F)(F)c1nc(SCc2ccc(Cl)cc2Cl)n[nH]1`, the call was inactive.

In the case of `CCCCOc1ccc(CSCCN)cc1Cl`, the call was inactive.

`Clc1ccc(SCCCCn2ccnc2)cc1`: the molecule was called inactive.

`Cc1ccc(OCCCCn2ccnc2)c([N+](=O)[O-])c1`: the molecule was classed as inactive.

With `O=C(COc1ccc2ccccc2c1)NNC(=O)c1cccs1`, the result was inactive.

Regarding `CCc1ccc(OCCCC(=O)Nc2nccs2)cc1`, the result was inactive.

For the molecule `CCCCCCCCCCn1cc(C(C)=O)c(=O)[nH]c1=O`, the call was inactive.

Consider `CCOC(=O)Cc1cc(=O)n2[nH]cc(-c3ccc(Cl)cc3)c2n1`, for which the molecule was called inactive.

As for `CCOC(=O)C1(O)CC(C)=NN1C(=O)c1cccc(Br)c1` (configuration not stated), the result was inactive.

In the case of `N#Cc1ccc(N=c2ssnc2Cl)cc1`, the molecule was called inactive.

`CC1(C)C[C@H]2C=C(C=O)[C@]3(C=O)C[C@]3(C)[C@H]2C1`: the molecule was classed as inactive.

In the case of `CCc1nnc(N/N=C/c2c(F)cccc2Cl)n1N`, the result was inactive.

For `CC(C)(C)c1cc(CN2CCC(O)CC2)cc(C(C)(C)C)c1O`, the result was inactive.

As for `O=C(COc1ccc(Br)cc1)N/N=C1/SCC(=O)N1Cc1ccccc1`, the molecule was classed as inactive.

For `COc1ccc(NC(=O)COc2ccc3c(c2)CCC3)cc1`, the molecule was classed as inactive.

As for `O=C(COc1ccc(Cl)cc1)Nc1ccccc1Cl`, the molecule was called inactive.

`Cc1ccc(OCC(=O)N2CCCc3ccccc32)cc1`: the molecule was classed as inactive.

For `O=C(COC(=O)c1cccc([N+](=O)[O-])c1)NCc1cccs1`, the result was inactive.

In the case of `O=C(COc1ccc(Cl)cc1)OCC(=O)N1CCCc2ccccc21`, the molecule was classed as inactive.

Consider `Cn1c(SCc2c(F)cccc2Cl)nc2c(c1=O)SCC2`, for which the call was inactive.

Consider `COc1cccc(/C=N/NC(=O)c2ccoc2C)c1O`, for which the molecule was classed as inactive.
